# Experimental data taken from PubChem BioAssay AID624483 (NMMLSC, 2012).
# About 11,000 (3.1%) of roughly 360,000 compounds were called active. About 2% were inconclusive and are not listed. For the sample, actives were picked, then their nearest neighbours and some compounds at random. Values without a mark were called inactive. Cut-off read from the data, not from the text of the source: active = fluorescence intensity above about 16000; inconclusive = no clear call, values can overlap the other calls; inactive = below that.
# Experiment: compound fluorescence in toxin protease inhibitor counterscreen, primary screen, artefact control for toxin protease inhibitor project, biochemical, multiplex microsphere, HTS (AID 624483)
# Conditions: compound autofluorescence counterscreen, microsphere flow cytometry; stronger effect = higher value
row,Structure (SMILES),fluorescence intensity
1,NC(=O)CSc1nnc(NC(=O)c2ccc(Br)o2)s1,5930
2,CC12c3ccccc3C(c3ccccc31)C1C(=O)N(Cc3cccnc3)C(=O)C12 (stereo not drawn),10400
3,CC(=O)Nc1cc(-c2ccccc2N(C)C)cn2c(-c3ccc(F)c(Cl)c3)cnc12,3420
4,Cc1nc2ccc(S(=O)(=O)NCC(=O)NCCN3CCCCC3C)cc2s1 (stereo not drawn),3450
5,CC1(C2CC2)NC(=O)N(CC(=O)N2CCN(c3ccccc3F)CC2)C1=O (stereo not drawn),2860
6,CCOc1cc(-c2cc(-c3ccc(OC)cc3)nc(N)c2C#N)ccc1O,24300 (active)
7,CC1CN(C(=O)c2ccc([N+](=O)[O-])s2)CC(C)O1 (stereo not drawn),6540
8,CN(Cc1ccc(C(F)(F)F)cc1)C(=O)[C@H]1O[C@@H](n2cnc3c(N)ncnc32)[C@H](O)[C@@H]1O,4210
9,Cc1cc(N2CCN(S(=O)(=O)c3ccc(C)c(C)c3)CC2)c2ccccc2n1,23300 (active)
10,COc1ccc(NC(=O)CSc2nc(NS(=O)(=O)c3ccc(C)cc3)cc(=O)[nH]2)cc1,19100 (active)
11,COc1ccc(-c2noc(CSc3ccc(C)cc3)n2)cc1,24000 (active)
12,O=C(NCc1cccnc1)c1cc(C2CCCN(C(=O)C3CCCCC3)C2)on1 (stereo not drawn),3680
13,Cn1c(=O)[nH]c(=O)c2c1[nH]c(=S)n2Cc1ccccc1,5200
14,CCC(c1nnnn1-c1ccc2c(c1)OCCO2)N1CCN(c2ccc(C(F)(F)F)cn2)CC1 (stereo not drawn),5170
15,O=C(O)C1CCCCC1C(=O)Nc1ccc(Cl)cc1 (stereo not drawn),25300 (active)
16,NC(Cc1ccc(F)cc1)c1csc(Nc2nncc3ccccc23)n1 (stereo not drawn),3900
17,O=C(Nc1ccccc1C(=O)N1CCCCCC1)c1ccccc1Cl,6360
18,COc1cccc(CN2C(=O)CCC2(C)C(=O)NC2CCCCCC2)c1 (stereo not drawn),21300 (active)
19,Cc1ccc(-c2nc(COC(=O)c3c(C)noc3C)cs2)cc1,9900
20,CCOc1ccc(Cl)cc1-c1cc(C(=O)NCc2cccs2)[nH]n1,3900
21,CC(=NC1CCN(Cc2ccccc2)CC1)c1c(O)[nH]c(=O)[nH]c1=O,22800 (active)
22,C[C@@H]1CC2=C(C(=O)OC(C)(C)O2)[C@@H](C2CC2)O1,5730
23,CCOc1ccccc1C1C(C(=O)OC)=CN(C)C=C1C(=O)OC,19700 (active)
24,Cc1ccc(NC(=O)C(=O)NCc2ccco2)c(C)c1,4600
25,COc1ccc(-c2coc3c(C(=O)NC(C)C)cccc23)c(C)c1,3850

row,Structure (SMILES),fluorescence intensity
1,CC1(C)CC(CCC(=O)Nc2ccccc2Cl)C(=O)O1 (stereo not drawn),23100 (active)
2,O=C(Nc1cccc2ccccc12)c1[nH]c(-c2ccccc2)c2c1C(=O)N(C1CC1)C2=O,5310
3,O=C1C(=O)N(c2ccccc2)c2ccccc21,22200 (active)
4,CC(C)CNC(=O)C1(C)CCCN1C(=O)CSc1ccccc1 (stereo not drawn),3520
5,CSc1ccc(/C=N/NC(=O)c2cccc(Cl)c2)cc1,2570
6,CCCNC(=O)c1cc(C2CCCCN2S(=O)(=O)c2ccc(C#N)cc2)on1 (stereo not drawn),3490
7,COc1ccc(CCNC(=O)C2CCCN(S(=O)(=O)c3ccc(OC)cc3)C2)cc1 (stereo not drawn),5700
8,Cc1ccccc1CSc1nnc(-c2ccccn2)n1N,16200 (active)
9,C=CCN1C(=O)C2(C(C(=O)OCC)=C(N)Oc3c2c(=O)oc2ccccc32)c2ccccc21 (stereo not drawn),4120
10,O=C(c1noc2c1CCCC2)N1CCc2ccccc2C1,3010
11,CCOC(=O)C1Nc2ccc(C(F)(F)F)cc2C2C=CCC12 (stereo not drawn),2760
12,O=C(Nc1ccc(Cl)cc1)c1cc2nc(C3CC3)cc(C(F)(F)F)n2n1,11300
13,CCn1c(C)nc2cc(C(=O)NNS(=O)(=O)c3ccc(C)cc3C)ccc21,22500 (active)
14,O=C(Nc1cccc(Cc2ccccc2)c1)Nc1ccc2nc([C@@H]3O[C@H](CO)[C@@H](O)[C@H](O)[C@H]3O)[nH]c2c1,5830
15,CCOC(=O)c1ccc2c(c1)nc(SCC(=O)NC(C)C)n2CC,19400 (active)
16,CCOC(=O)N1CCC(NC(=O)Cc2cn(C)c3ccccc23)CC1,2810
17,CCOC(=O)C1=CC[C@@H](c2ccncc2)N(S(=O)(=O)c2ccc(C)cc2)C1,6280
18,CN1OC[C@@H]2CN(S(=O)(=O)c3cccc(C(F)(F)F)c3)[C@H](c3ccc(-c4cc5ccccc5o4)cc3)C[C@@H]21,3760
19,CC1=C(C(=O)N(C(C)C)C(C)C)CC(CC(=O)NCCCCc2ccccc2)C(=O)N1CCC1=CCCCC1 (stereo not drawn),5390
20,CCOc1ccc(C(=O)Nc2nccs2)cc1[N+](=O)[O-],2430
21,COc1ccc(Br)c(Cn2c(C)c(C(=O)NCc3cccs3)sc2=O)c1,5140
22,Cn1c(=O)c(=O)n(C)c2cc(S(=O)(=O)NCCN3CCN(c4ccccc4F)CC3)ccc21,5840
23,CC(C)CNS(=O)(=O)c1ccc(OCC(=O)Nc2ccc3c(c2)OCO3)c(Cl)c1,16300 (active)
24,Cc1ccccc1OCC(=O)NCC(=O)OCC(=O)c1ccc2ccccc2c1,10600
25,Cc1cc(C)c(S(=O)(=O)NCC2CCC(C(=O)NCc3ccc4c(c3)OCO4)CC2)c(C)c1 (stereo not drawn),8390

row,Structure (SMILES),fluorescence intensity
1,COc1c(F)c(F)c(C(=O)O)c(Nc2ccccc2C)c1F,21400 (active)
2,COc1cccc(NC(=O)CSc2nnc(C3CCCCC3)n2N)c1,7460
3,O=C1NC[C@H](CCCCN2CCN(CCc3ccccc3)C(=O)C2=O)N(CC2CCCCC2)C1=O,5200
4,CC1(C)CC(=O)C2=C(C1)N=C1SCCC(=O)N1C2c1ccc(C(F)(F)F)cc1 (stereo not drawn),22500 (active)
5,COC(=O)c1cccc(NC(=O)CSc2nc(C)cc(=O)[nH]2)c1,19300 (active)
6,Cc1noc(C)c1-c1ccc(C(=O)NCc2ccncc2)c2occc12,3470
7,Cc1cccc(CCNS(=O)(=O)c2ccc(S(=O)(=O)NC3CCCC3)cc2)c1,23700 (active)
8,O=C(Nc1ccc(S(=O)(=O)N2CCc3ccccc3C2)cc1)c1ccccc1,22600 (active)
9,Cc1cccc(CN2CCN(C3CN(Cc4cn(Cc5cc(C)cc(C)c5)nn4)S(=O)(=O)C3)CC2)c1 (stereo not drawn),4640
10,CCOc1cc2[nH]c(=S)n(Cc3ccc(C(=O)N4CCN(C)CC4)cc3)c(=O)c2cc1OCC,5670
11,CCOC(=O)C1(C)NC(c2ccco2)C2C(=O)N(c3ccccc3)C(=O)C21 (stereo not drawn),4000
12,Cc1nnc(SCc2ccc(C(=O)c3ccc(Cl)cc3)o2)n1-c1ccccc1,6940
13,O=C(NCc1ccccc1)C1c2ccccc2OCC(=O)N1C1CC1 (stereo not drawn),5460
14,O=C(CC[C@H]1O[C@@H](n2ccc(=O)[nH]c2=O)[C@H](O)[C@@H]1O)N[C@H](Cc1ccccc1)C(=O)NCCCN1CCCC1=O,4310
15,CC1CCCCC1NC(=O)CCS(=O)(=O)c1cccc2nonc12 (stereo not drawn),4530
16,COCCNC(=O)CSc1nc2c(n1-c1ccccc1)CCCC2,3860
17,O=C(COC(=O)c1ccccc1C(=O)c1ccccc1)c1ccco1,23700 (active)
18,COC(=O)c1ccccc1NS(=O)(=O)c1ccc2[nH]c(=O)[nH]c2c1,2520
19,COc1ccc(CN2CC(C(=O)NC3CCCCC3)CC2=O)cc1 (stereo not drawn),4380
20,O=C(NCCc1csc(-c2ccccc2)n1)c1ccccc1F,3720
21,OC[C@@H]1CN(Cc2ccc(F)cc2)C[C@H](n2cnc3c(NC4CCCC4)ncnc32)O1,3760
22,Cc1ccc(-n2c(CNc3ccc(F)cc3)nnc2SCC(=O)N2CCOCC2)cc1,4740
23,COc1cccc(N(CC(=O)NC2CCCC2)C(=O)Cn2nnc(-c3ccc(C)o3)n2)c1,5040
24,CC(=O)c1ccc(-n2nnnc2SCC(=O)N2CCN(C(=O)c3ccco3)CC2)cc1,2310
25,O=C(NCc1ccc(F)cc1F)[C@@H]1CCCN1C(=O)[C@@H]1CCCN1C(=O)c1cccc(Cl)c1,6340

row,Structure (SMILES),fluorescence intensity
1,COC(=O)c1cnn2c(C(F)(F)F)cc(-c3ccco3)nc12,4440
2,O=c1c2ccccc2nc(-c2ccccc2)n1-c1ccccn1,4770
3,CCn1ncc(C2=NOC(C(=O)Nc3ccccc3C(=O)OC)C2)c1C (stereo not drawn),21900 (active)
4,Cn1c(SCC(=O)Nc2nccs2)nnc1-c1cccnc1,4450
5,O=C(Nc1cccc(C(=O)NC2CC2)c1)c1ccc(F)c(S(=O)(=O)N2CCOCC2)c1,6040
6,O=C(Nc1cccc(-c2nnc(-c3ccccc3)o2)c1)C1CCCO1 (stereo not drawn),8340
7,COc1ccc(C2CC(c3ccccc3)=NN2C(=O)COC(=O)COc2ccccc2)cc1 (stereo not drawn),4620
8,CCn1c(SCC(=O)NCC2CCCO2)nc2cc(S(=O)(=O)N3CCCCC3)ccc21 (stereo not drawn),3450
9,CCCNC(=O)c1cc(C2CCCCN2S(=O)(=O)c2cn(C)cn2)on1 (stereo not drawn),3300
10,C=C(C)Cn1c(N2CCCC2)nc2c1c(=O)[nH]c(=O)n2C,5030
11,COc1ccc(Cn2c(=S)[nH]c3cc(C(=O)NCCCN4CCOCC4)ccc3c2=O)cc1,5500
12,Cc1occc1C(=O)N/N=C/c1ccc(-c2cccc([N+](=O)[O-])c2)o1,6020
13,CN(Cc1cn(Cc2ccc(C(F)(F)F)cc2)nn1)C1CN(Cc2cn(Cc3ccc(C(F)(F)F)cc3)nn2)S(=O)(=O)C1 (stereo not drawn),5810
14,CC(C)(C(=O)N1CCC1(C)C(=O)NS(=O)(=O)c1ccc(Br)cc1)c1ccccc1 (stereo not drawn),3370
15,O=S(=O)(c1ccc(Cl)cc1)N1CCCN(c2ccc(C(F)(F)F)cn2)CC1,6060
16,O=C1c2ccccc2C(=O)N1c1ccccc1S(=O)C(F)(F)F (stereo not drawn),2440
17,Cc1nc2c(OCC(=O)C(C)(C)C)cccn2c1N(C)Cc1cccs1,2880
18,Cc1ccc(S(=O)(=O)N2CCN(C)CC2)cc1,4010
19,COc1ccc(-c2csc(C(O)c3cccc(Cl)c3)n2)cn1 (stereo not drawn),3880
20,c1ccc2c(NC3C4CC5CC(C4)CC3C5)nc(N3CCOCC3)nc2c1 (stereo not drawn),4640
21,CC(Sc1ccccc1F)C(=O)Nc1cccc(S(=O)(=O)N2CCOCC2)c1 (stereo not drawn),4000
22,C=C(C)C(=O)O[C@H]1C/C(C)=C\C(=O)/C=C(\C)[C@H](O)[C@@H]2OC(=O)C(=C)[C@@H]21,2760
23,O=C1NC[C@H](Cc2ccc(O)cc2)N(C[C@@H]2CCCN2C[C@H](Cc2ccccc2)N2C[C@H](Cc3ccccc3)N(CC3CCCCC3)C(=O)C2=O)C1=O,7010
